Here are results for twelve compounds from PubChem BioAssay (Tox21).

Values without a mark were called inactive. Inconclusive results are not listed. Active and inactive are the calls of the source. Unless noted, the call rests on the fitted dose curve; in most records, active means well fitted curve in the direction sought with a large enough effect in the repeat runs; inconclusive means weak or mixed curves; inactive means no such curve, though single readings can be large; an effect the other way counts as inactive or inconclusive.

Test [1] can be described thus: qHTS assay to identify small molecule agonists of H2AX (AID 1224845; active means well fitted activation curve with a large enough effect in the signal ratio in the repeat runs, not every such curve was filed as active; the % refers to the signal ratio). In a few lines:
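Wild-type CHO-K1 cells, plated overnight, exposed 3hr at 37C to 15 concentrations (0.76% DMSO final). Lysed, then HTRF anti-pH2AX (S139) cryptate and anti-H2AX-d2 antibodies, 24 hr room temperature; 665/620 nm emission read.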
On the technique in general: In qHTS, concentration-response curves come from the screen itself.

A short description of test [2]: qHTS assay to identify small molecule agonists of the hypoxia (HIF-1) signaling pathway (AID 1224846; active means well fitted activation curve with a large enough effect in the signal ratio in the repeat runs, not every such curve was filed as active; the % refers to the signal ratio). In a few lines: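 Reporter induction in HRE-bla ME-180 cells is taken as agonism: cells sit 5 hrs after plating, receive compounds or DMSO only, incubate 17 hrs at 37C under 5% CO2, and are loaded with CCF4-AM for beta-lactamase FRET measurement.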
The nature of test [3]: qHTS assay to identify small molecule agonists of H2AX - cell viability counter screen (AID 1224847; calls by dose curve; further: top concentration of the series differs between compounds; nearly all actives have a fitted effect of over 30% in size). The method in brief: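 CHO-K1 cells plated overnight at 37C, then exposed 3 h at 37C to compounds at 15 concentrations (0.76% DMSO final). Viability by CellTiter-Glo luminescence after 30 min at room temperature.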
Test [4] can be described thus: qHTS assay to identify small molecule antagonists of the estrogen related receptor (ERR) signaling pathway from Tox21 library (AID 1224848). Further: nearly all actives have a fitted effect of over 50% in size. Further: potency means the concentration at half of the fitted maximal effect. The method in brief: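 Quantitative high-throughput format: ERR reporter cells (2,000/well) pre-incubated 6 h, treated 18 h at 37 C with compounds in DMSO alongside positive and negative controls, then read by ONE-Glo luminescence.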

Test [5] is described as follows: qHTS assay to identify small molecule agonists of the estrogen related receptor (ERR) signaling pathway from Tox21 library (AID 1224849; calls by dose curve; further: nearly all actives have a fitted effect of over 15% in size). As to conditions: ERR reporter cell line, ONE-Glo luciferase, 18 h; at 92.4 µM (top of the series) unless noted. In a few lines: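 Tox21 compounds tested for ERR agonism in an NTP reporter cell line: 18 h treatment at 37 C, then ONE-Glo luminescence.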

Test [6] is described as follows: A CellTox Green Cytotoxicity Assay to monitor cytotoxicity in HEK293 cells - 0 hour (AID 1224869). Further: nearly all actives have a fitted effect of over 50% in size. The method in brief: (§1)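 Tox21 screen in HEK293: membrane-impermeant cyanine dye fluoresces on binding dead-cell DNA; compound pinned 5 h post-seeding, plates held at 37 C, signal read repeatedly through 40 h.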
Test [7] in a line: qHTS RealTime-Glo MT Cell Viability Assay in HepG2 cells - 40 hour (AID 1224870). Further: nearly all actives have a fitted effect of over 50% in size. The method in brief:
(§2)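 HepG2 cells (600/well) mixed with RealTime-Glo MT reagent, settled 5 h at 37 C/5% CO2 before compound addition. Nonlytic NanoLuc luminescence from viable-cell prosubstrate reduction read repeatedly during 40 h treatment at 37 C.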

The nature of test [8]: A CellTox Green Cytotoxicity Assay to monitor cytotoxicity in HEK293 cells - 40 hour (AID 1224871). Further: nearly all actives have a fitted effect of over 45% in size. In a few lines:
as §1

Test [9] can be described thus: qHTS RealTime-Glo MT Cell Viability Assay in HepG2 cells - 8 hour (AID 1224873). Further: nearly all actives have a fitted effect of over 55% in size. The method in brief:
as §2

The nature of test [10]: qHTS RealTime-Glo MT Cell Viability Assay in HEK293 cells - 40 hour (AID 1224874). Further: nearly all actives have a fitted effect of over 50% in size. Further: potency means the concentration at half of the fitted maximal effect. The note with it: RealTime-Glo luminescence; max response: hits give low values. The method in brief:
(§3)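 HEK293 + NanoLuc + prosubstrate, 600 cells/well; 5 h, 37 C/5% CO2; compound 23 nL in DMSO by pintool; 37 C; luminescence read at 0, 8, 16, 24, 32 and 40 h time points.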

Test [11] is described as follows: A CellTox Green Cytotoxicity Assay to monitor cytotoxicity in HEK293 cells - 24 hour (AID 1224875). Further: nearly all actives have a fitted effect of over 45% in size. The method in brief:
as §1

Test [12] is described as follows: qHTS RealTime-Glo MT Cell Viability Assay in HepG2 cells - 32 hour (AID 1224877). Further: nearly all actives have a fitted effect of over 55% in size. In a few lines:
(§4)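 Viability was tracked continuously by NanoLuc luminescence from prosubstrate reduced by living HepG2 cells, at successive time points over 40 h of compound exposure. Cells with reagent were preincubated 5 h at 37 °C before compound addition.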

The nature of test [13]: A CellTox Green Cytotoxicity Assay to monitor cytotoxicity in HepG2 cells - 24 hour (AID 1224878). Further: nearly all actives have a fitted effect of over 45% in size. The method in brief: (§5)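 Measurements at 0, 8, 16, 24, 32 and 40 h of treatment captured CellTox Green fluorescence in HepG2 cells that had been co-plated with reagent and preincubated 5 h at 37 C/5% CO2.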
The nature of test [14]: A CellTox Green Cytotoxicity Assay to monitor cytotoxicity in HepG2 cells - 40 hour (AID 1224879). Further: nearly all actives have a fitted effect of over 40% in size. In a few lines: as §5
Test [15] is described as follows: qHTS RealTime-Glo MT Cell Viability Assay in HEK293 cells - 0 hour (AID 1224880). Further: nearly all actives have a fitted effect of over 45% in size. Further: potency means the concentration at half of the fitted maximal effect. The method in brief:
as §3

Test [16] can be described thus: A CellTox Green Cytotoxicity Assay to monitor cytotoxicity in HEK293 cells - 32 hour (AID 1224881). Further: nearly all actives have a fitted effect of over 40% in size. The method in brief:
as §1

Test [17] in a line: qHTS RealTime-Glo MT Cell Viability Assay in HEK293 cells - 32 hour (AID 1224868). Further: nearly all actives have a fitted effect of over 50% in size. Further: potency means the concentration at half of the fitted maximal effect. In a few lines:
(§6)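 Viability tracked continuously by luminescence as live cells reduce a prosubstrate for NanoLuc; HEK293 cells preincubated 5 h, compound-treated at 37 C, and read at 0, 8, 16, 24, 32 and 40 h.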

Test [18] is described as follows: qHTS RealTime-Glo MT Cell Viability Assay in HEK293 cells - 16 hour (AID 1224872). Further: nearly all actives have a fitted effect of over 50% in size. Further: potency means the concentration at half of the fitted maximal effect. In a few lines:
as §6

Test [19] in a line: qHTS RealTime-Glo MT Cell Viability Assay in HepG2 cells - 24 hour (AID 1224867). Further: nearly all actives have a fitted effect of over 50% in size. In a few lines:
as §4

The nature of test [20]: A CellTox Green Cytotoxicity Assay to monitor cytotoxicity in HepG2 cells - 16 hour (AID 1224876). Further: nearly all actives have a fitted effect of over 45% in size. In a few lines:
as §5
On the % scale 0 is the no-effect control and ±100 the full control effect.

Consider `CC(=O)[C@@]1(O)CC[C@H]2[C@@H]3C[C@H](C)C4=CC(=O)CC[C@]4(C)[C@H]3CC[C@@]21C`, for which the Potency entry in test [1], in test [3], in test [6], in [7], in test [8] and in test [9] was “inactive” throughout. Further, the Potency result in [11], in test [12], in test [13], in test [14] and in test [16] was “inactive” each time. Further, the result in test [2] was inactive. The Potency is 23.7 µM (active) in test [4], 19 µM (active) in test [10] and 6.74 µM (active) in test [15]. Further, the activity change, positive = activation in test [5] is -36.6% [at 42.5 µM].

For the compound `C=C(C)C(=O)OCCOc1ccccc1`, the Potency result in test [1], in test [3], in [4], in test [17], in [6] and in test [7] was “inactive” in each case. Further, the Potency result in test [8], in test [18], in test [11], in [12], in test [13] and in [14] was “inactive” throughout. In addition, the Potency result in test [15] and in test [16] was “inactive” in each case. In test [2], the result was inactive. Besides, the activity change, positive = activation in test [5] was 3.64%. In addition, the max response in [10] is 8.99%.

Regarding `NC(=S)N/N=C/c1cccnc1`, the Potency result in [1], in test [3], in test [4], in test [19], in test [17] and in test [6] was “inactive” in each case. Also, the Potency entry in test [7], in test [8], in test [18], in test [11], in [20] and in test [12] was “inactive” in each case. Further, the Potency result in test [13], in test [14], in test [15] and in test [16] was “inactive” each time. For the same compound, the call in test [2] was inactive. For the same compound, the activity change, positive = activation in [5] was 0.0845% [at 42.5 µM]. The max response in [10] was 6.57%.

As to `Nc1nc(N)c(-c2ccccc2)s1`, the Potency entry in test [1], in test [3], in test [19], in test [17], in test [6] and in test [7] was “inactive” throughout. Moreover, the Potency result in test [8], in [18], in test [9], in [11], in test [20] and in test [12] was “inactive” each time. The Potency entry in test [13], in test [14] and in test [16] was “inactive” each time. Moreover, the compound was classed as inactive in test [2]. Besides, the activity change, positive = activation in [5] is 3.26% [at 42.5 µM]. The max response in test [10] was 5.71%.

On to `CC(C)(C)c1cc(O)c(C(C)(C)C)cc1O`, for which the Potency entry in test [1], in test [3], in [19], in test [6], in test [7] and in test [8] was “inactive” each time. In addition, the Potency result in test [9], in test [11], in test [12], in test [14], in test [15] and in [16] was “inactive” throughout. Besides, the outcome in [2] was inactive. In addition, the Potency in [4] is 24.3 µM (active); in test [17], 24.5 µM (active); in test [18], 17.4 µM (active); in test [10], 30.9 µM (active). In addition, the activity change, positive = activation in test [5] was -60.5%.

Turning to `O=C(O)C(c1ccc(Cl)cc1)c1ccc(Cl)cc1`, the Potency result in test [1], in test [3], in test [19], in test [17], in [6] and in test [7] was “inactive” throughout. Also, the Potency entry in [8], in test [18], in test [9], in [11], in test [20] and in [12] was “inactive” in each case. Moreover, the Potency entry in [13], in [14] and in test [16] was “inactive” in each case. For the same compound, the compound was classed as inactive in test [2]. Also, the activity change, positive = activation in test [5] is -7.31%. The max response in test [10] is -1.91%.

Consider `CCCC[C@H]1CN(CC2CCOCC2)C(=O)OC12CCN(C1(C)CCN(C(=O)c3c(C)ncnc3C)CC1)CC2`, for which the Potency result in test [1], in [3], in test [19], in test [17], in test [6] and in [7] was “inactive” each time. Further, the Potency entry in test [8], in test [18], in test [9], in test [11], in test [20] and in test [12] was “inactive” in each case. Moreover, the Potency result in test [15] and in test [16] was “inactive” throughout. For the same compound, the compound was called inactive in test [2]. The activity change, positive = activation in test [5] is -0.219%. The max response in test [10] is 0.654%.

For the compound `CN(C)CCCOc1nn(Cc2ccccc2)c2ccccc12`, the Potency result in test [1], in test [3], in test [4], in test [19], in test [6] and in test [8] was “inactive” each time. The Potency result in test [18], in [9], in [11], in [12] and in test [16] was “inactive” each time. Further, the outcome in [2] was inactive. Further, in test [5], the activity change, positive = activation was -2.65% [at 42.5 µM].

As for `Cc1cc(NC(=O)C(=O)O)cc(C)c1Oc1ccc(O)c2c1CCC2`, the Potency result in test [1], in test [3], in [4], in [19], in test [17] and in test [6] was “inactive” each time. The Potency entry in [7], in test [8], in test [18], in test [9], in test [11] and in test [20] was “inactive” throughout. The Potency entry in [12], in test [13], in [14], in test [15] and in test [16] was “inactive” in each case. Also, the compound was called inactive in [2]. In addition, in [5], the activity change, positive = activation is 1.77%. The max response in [10] was -8.77%.

As to `CCN(CC)CCOC(=O)C1(c2ccccc2)CCCC1`, the Potency result in [1], in test [3], in test [19], in [17], in test [6] and in test [7] was “inactive” throughout. Further, the Potency result in test [8], in test [18], in [9], in test [11], in test [20] and in [12] was “inactive” throughout. The Potency result in test [13], in [15] and in test [16] was “inactive” throughout. Moreover, the compound was classed as inactive in test [2]. In addition, the activity change, positive = activation in test [5] was 0.628% [at 42.5 µM]. In test [10], the max response was -9.49%.

Consider `O=C(O)c1cccc(N(Cc2cccnc2)c2ccc(OC(F)F)c(OC(F)F)c2)c1`, for which the Potency result in test [1], in test [3], in test [17], in test [6], in test [8] and in test [18] was “inactive” throughout. Besides, the Potency result in [11], in [20], in test [13], in [14] and in [16] was “inactive” each time. Further, in test [2], the result was inactive. Moreover, the Potency in [4] is 61.1 µM (active). In [5], the activity change, positive = activation is -33.2%. In addition, the max response in test [10] was -2.06%.

On to `Cc1ccccn1`, for which the Potency entry in test [1], in [3], in [4], in test [19], in test [17] and in test [6] was “inactive” in each case. Also, the Potency entry in [7], in test [8], in test [18], in test [9], in [11] and in test [20] was “inactive” each time. For the same compound, the Potency result in test [12], in test [13], in [14] and in test [16] was “inactive” throughout. In test [2], the compound was called inactive. For the same compound, the activity change, positive = activation in test [5] was 1.44%. In addition, the max response in test [10] was 4.7%.
